# Laboratory results from PMC7862700, “An all-to-all approach to the identification of sequence-specific readers for epigenetic DNA modifications on cytosine”.
# Columns and labels:
# Test in all cases: DAPPL (digital affinity profiling via proximity ligation, sequencing); 10 mM Tris-HCl pH 7.5, 50 mM NaCl, 1 mM DTT, 4% glycerol, room temperature, 30 min; GST-TFs on glutathione beads, 16-mer random dsDNA library, 0.1% formaldehyde crosslink after washing; high values mean tight binding
# FLI1 = biological target: T1, FLI1 (Homo sapiens, UniProt Q01543 1-452); conditions: protein: recombinant; tags: N-terminal GST; dsDNA, one strand shown
# T1 sequence: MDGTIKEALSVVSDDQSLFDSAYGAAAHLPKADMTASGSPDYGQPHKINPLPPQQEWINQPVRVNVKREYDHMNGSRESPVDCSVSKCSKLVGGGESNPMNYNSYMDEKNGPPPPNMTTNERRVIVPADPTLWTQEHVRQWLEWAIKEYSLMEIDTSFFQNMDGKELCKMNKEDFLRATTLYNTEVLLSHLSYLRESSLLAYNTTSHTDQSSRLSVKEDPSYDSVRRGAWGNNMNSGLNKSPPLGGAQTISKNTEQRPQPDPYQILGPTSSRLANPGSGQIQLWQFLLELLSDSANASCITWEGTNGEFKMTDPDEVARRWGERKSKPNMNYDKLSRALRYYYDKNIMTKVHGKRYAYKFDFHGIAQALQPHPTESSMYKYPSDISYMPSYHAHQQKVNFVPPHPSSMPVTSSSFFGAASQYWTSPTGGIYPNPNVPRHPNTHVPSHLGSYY
# Summary of the method: (§1)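 A tag-only sample was pooled with DNA-barcoded human transcription factors that had been expressed in yeast as GST fusions and captured on glutathione beads. The pools were incubated for 30 min at room temperature with 200 nmole of a random double-stranded 16-mer DNA library in Tris/NaCl/DTT/glycerol buffer, then washed, crosslinked with 0.1% formaldehyde, proximity-ligated (BsaI/T4 ligase, 1 h, 37 °C), PCR-amplified and sequenced on an Illumina NextSeq500. Binding signal is each hexamer's read frequency for a factor divided by its frequency for the tag-only sample.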
# ELK1 = biological target: T2, ELK1 (Homo sapiens, UniProt P19419 1-428); conditions: protein: recombinant; tags: N-terminal GST; dsDNA, one strand shown
# T2 sequence: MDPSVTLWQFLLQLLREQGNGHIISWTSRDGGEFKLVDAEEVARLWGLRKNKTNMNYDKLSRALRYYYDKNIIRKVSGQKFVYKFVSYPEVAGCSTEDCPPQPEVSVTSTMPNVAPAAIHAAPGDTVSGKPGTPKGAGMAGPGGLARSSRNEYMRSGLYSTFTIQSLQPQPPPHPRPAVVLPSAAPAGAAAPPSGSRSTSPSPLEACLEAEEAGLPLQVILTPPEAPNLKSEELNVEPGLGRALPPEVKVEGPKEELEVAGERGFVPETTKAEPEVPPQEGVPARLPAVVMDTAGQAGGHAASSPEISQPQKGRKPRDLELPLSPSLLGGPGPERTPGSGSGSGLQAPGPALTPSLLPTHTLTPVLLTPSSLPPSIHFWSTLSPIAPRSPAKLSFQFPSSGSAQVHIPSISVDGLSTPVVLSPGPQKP
# Summary of the method: as §1
# GABPA = biological target: T3, GABPA (Homo sapiens, UniProt Q06546 1-454); conditions: protein: recombinant; tags: N-terminal GST; dsDNA, one strand shown
# T3 sequence: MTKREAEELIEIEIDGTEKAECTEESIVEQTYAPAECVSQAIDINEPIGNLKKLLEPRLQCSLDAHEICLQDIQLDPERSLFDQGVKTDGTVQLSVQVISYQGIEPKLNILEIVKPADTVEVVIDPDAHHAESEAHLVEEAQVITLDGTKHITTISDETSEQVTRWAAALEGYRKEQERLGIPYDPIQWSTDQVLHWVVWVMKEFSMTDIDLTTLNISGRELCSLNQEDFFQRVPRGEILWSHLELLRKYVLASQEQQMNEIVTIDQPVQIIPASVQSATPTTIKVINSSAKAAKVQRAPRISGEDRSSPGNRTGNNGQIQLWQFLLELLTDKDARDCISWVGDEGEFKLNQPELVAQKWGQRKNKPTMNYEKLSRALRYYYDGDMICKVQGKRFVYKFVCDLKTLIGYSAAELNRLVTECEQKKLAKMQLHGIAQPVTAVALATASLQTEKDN
# Summary of the method: as §1
# ERG = biological target: T4, ERG (Homo sapiens, UniProt P11308 1-479); conditions: protein: recombinant; tags: N-terminal GST; dsDNA, one strand shown
# T4 sequence: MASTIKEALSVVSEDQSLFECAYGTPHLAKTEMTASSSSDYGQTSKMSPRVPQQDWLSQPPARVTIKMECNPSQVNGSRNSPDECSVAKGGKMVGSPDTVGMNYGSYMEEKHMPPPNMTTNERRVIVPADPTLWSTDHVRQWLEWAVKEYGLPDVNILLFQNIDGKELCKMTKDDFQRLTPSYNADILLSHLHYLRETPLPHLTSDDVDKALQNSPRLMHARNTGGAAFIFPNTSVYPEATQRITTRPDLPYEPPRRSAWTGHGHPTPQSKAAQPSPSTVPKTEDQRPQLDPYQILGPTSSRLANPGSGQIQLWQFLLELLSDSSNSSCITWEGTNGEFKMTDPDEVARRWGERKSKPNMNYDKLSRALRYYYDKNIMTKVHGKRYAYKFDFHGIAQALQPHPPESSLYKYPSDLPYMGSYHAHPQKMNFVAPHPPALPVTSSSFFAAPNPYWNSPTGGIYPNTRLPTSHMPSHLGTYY
# Summary of the method: as §1
# ELF1 = ELF1 (Homo sapiens, UniProt P32519 1-619); conditions: protein: recombinant; tags: N-terminal GST; dsDNA, one strand shown
# Sequence of ELF1 (P32519 whole entry): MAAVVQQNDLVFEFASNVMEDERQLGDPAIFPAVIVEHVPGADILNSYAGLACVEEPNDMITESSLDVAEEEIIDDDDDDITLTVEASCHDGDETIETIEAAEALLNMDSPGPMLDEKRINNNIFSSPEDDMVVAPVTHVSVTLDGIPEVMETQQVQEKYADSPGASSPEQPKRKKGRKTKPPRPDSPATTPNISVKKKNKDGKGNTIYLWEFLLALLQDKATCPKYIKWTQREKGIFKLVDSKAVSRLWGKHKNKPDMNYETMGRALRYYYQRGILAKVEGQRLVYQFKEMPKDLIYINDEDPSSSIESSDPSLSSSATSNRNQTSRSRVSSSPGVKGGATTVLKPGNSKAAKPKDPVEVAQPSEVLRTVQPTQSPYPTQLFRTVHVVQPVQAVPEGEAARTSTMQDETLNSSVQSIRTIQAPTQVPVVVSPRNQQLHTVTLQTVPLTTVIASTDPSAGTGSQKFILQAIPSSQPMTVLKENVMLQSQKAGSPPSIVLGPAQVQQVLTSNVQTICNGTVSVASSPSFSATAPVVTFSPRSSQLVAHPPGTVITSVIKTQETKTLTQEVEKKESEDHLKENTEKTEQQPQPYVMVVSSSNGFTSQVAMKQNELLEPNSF
# Summary of the method: as §1
# EHF = biological target: T5, EHF (Homo sapiens, UniProt Q9NZC4 1-300); conditions: protein: recombinant; tags: N-terminal GST; dsDNA, one strand shown
# T5 sequence: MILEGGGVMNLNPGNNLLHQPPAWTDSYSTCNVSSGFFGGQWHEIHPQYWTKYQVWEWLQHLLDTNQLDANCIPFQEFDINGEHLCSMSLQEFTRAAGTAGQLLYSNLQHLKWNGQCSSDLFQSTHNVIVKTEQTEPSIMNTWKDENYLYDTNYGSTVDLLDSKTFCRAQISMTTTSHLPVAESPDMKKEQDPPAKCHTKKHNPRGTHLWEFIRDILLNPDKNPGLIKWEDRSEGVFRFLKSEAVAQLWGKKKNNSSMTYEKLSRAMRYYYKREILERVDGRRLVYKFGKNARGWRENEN
# Summary of the method: as §1
# SPI1 = SPI1 (Homo sapiens, UniProt P17947 1-270); conditions: protein: recombinant; tags: N-terminal GST; dsDNA, one strand shown
# Summary of the method: as §1
# SPIB = SPIB (Homo sapiens, UniProt Q01892 1-262); conditions: protein: recombinant; tags: N-terminal GST; dsDNA, one strand shown
# Sequence of SPIB (Q01892 whole entry): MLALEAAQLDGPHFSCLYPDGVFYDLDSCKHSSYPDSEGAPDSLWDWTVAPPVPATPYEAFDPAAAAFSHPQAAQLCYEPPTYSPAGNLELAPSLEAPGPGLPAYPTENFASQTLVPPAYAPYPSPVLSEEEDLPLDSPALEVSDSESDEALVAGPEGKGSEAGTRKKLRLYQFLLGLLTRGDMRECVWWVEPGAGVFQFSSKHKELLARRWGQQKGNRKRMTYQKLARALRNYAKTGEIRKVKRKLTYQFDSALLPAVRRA
# Summary of the method: as §1
# ELK3 = biological target: T6, ELK3 (Homo sapiens, UniProt P41970 1-407); conditions: protein: recombinant; tags: N-terminal GST; dsDNA, one strand shown
# T6 sequence: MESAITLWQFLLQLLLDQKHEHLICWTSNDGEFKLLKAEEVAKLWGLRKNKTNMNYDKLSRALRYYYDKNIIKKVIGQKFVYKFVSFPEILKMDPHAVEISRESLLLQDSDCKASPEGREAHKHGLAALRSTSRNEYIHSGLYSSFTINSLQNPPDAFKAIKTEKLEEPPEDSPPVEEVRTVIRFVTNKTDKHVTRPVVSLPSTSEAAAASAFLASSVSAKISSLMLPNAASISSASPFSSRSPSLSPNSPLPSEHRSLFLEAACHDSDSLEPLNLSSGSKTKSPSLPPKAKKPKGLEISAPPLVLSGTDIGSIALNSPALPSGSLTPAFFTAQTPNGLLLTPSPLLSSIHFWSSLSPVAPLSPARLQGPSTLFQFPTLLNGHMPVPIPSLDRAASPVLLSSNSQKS
# Summary of the method: as §1
# FEV = biological target: T7, FEV (Homo sapiens, UniProt Q99581 1-238); conditions: protein: recombinant; tags: N-terminal GST; dsDNA, one strand shown
# T7 sequence: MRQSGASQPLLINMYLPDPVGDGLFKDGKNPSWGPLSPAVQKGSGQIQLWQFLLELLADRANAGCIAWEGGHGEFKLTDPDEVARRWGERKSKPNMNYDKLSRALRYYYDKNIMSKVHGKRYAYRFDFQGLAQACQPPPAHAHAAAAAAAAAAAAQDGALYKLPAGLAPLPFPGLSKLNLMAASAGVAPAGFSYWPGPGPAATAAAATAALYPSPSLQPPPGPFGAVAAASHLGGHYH
# Summary of the method: as §1
# ETV5 = ETV5 (Homo sapiens, UniProt P41161 1-510); conditions: protein: recombinant; tags: N-terminal GST; dsDNA, one strand shown
# Sequence of ETV5 (P41161 whole entry): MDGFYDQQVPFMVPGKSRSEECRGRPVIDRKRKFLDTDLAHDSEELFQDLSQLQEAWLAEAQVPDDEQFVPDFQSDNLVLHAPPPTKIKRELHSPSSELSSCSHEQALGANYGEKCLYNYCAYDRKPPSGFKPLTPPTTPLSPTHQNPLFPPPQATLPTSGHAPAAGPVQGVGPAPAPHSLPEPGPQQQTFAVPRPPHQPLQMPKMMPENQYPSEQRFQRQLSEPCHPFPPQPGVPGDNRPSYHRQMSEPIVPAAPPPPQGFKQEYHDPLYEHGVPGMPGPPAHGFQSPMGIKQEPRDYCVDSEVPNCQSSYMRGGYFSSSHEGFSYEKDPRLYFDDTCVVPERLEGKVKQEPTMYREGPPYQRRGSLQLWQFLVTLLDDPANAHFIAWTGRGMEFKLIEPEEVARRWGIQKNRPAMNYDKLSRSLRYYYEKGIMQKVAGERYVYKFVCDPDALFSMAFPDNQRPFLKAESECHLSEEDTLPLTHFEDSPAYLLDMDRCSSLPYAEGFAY
# Summary of the method: as §1
# HSF1 = HSF1 (Homo sapiens, UniProt Q00613 1-529); conditions: protein: recombinant; tags: N-terminal GST; chain copies: 3; dsDNA, one strand shown
# Sequence of HSF1 (Q00613 whole entry): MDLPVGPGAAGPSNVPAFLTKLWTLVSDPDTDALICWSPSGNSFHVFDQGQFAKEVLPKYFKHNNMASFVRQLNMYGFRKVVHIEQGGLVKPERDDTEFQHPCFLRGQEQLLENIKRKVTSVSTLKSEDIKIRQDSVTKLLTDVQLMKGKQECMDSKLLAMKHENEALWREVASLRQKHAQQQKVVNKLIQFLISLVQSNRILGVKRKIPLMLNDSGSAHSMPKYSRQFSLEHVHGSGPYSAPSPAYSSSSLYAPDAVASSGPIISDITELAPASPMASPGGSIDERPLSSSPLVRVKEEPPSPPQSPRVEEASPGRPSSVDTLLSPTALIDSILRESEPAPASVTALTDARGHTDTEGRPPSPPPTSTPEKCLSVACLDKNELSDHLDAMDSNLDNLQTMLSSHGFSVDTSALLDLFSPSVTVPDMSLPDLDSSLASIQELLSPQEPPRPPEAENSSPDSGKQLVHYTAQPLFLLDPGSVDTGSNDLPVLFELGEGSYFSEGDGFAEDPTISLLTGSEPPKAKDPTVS
# Summary of the method: as §1
# SPIC = biological target: T8, SPIC (Homo sapiens, UniProt Q8N5J4 1-248); conditions: protein: recombinant; tags: N-terminal GST; dsDNA, one strand shown
# T8 sequence: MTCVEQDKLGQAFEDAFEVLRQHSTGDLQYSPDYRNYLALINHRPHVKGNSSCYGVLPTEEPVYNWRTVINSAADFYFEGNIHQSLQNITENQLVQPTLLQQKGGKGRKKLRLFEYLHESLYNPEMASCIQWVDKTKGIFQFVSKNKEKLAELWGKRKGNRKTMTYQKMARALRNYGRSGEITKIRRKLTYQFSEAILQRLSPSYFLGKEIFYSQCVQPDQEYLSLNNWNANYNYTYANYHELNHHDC
# Summary of the method: as §1
# ELF4 = ELF4 (Homo sapiens, UniProt Q99607 1-663); conditions: protein: recombinant; tags: N-terminal GST; dsDNA, one strand shown
# Sequence of ELF4 (Q99607 whole entry): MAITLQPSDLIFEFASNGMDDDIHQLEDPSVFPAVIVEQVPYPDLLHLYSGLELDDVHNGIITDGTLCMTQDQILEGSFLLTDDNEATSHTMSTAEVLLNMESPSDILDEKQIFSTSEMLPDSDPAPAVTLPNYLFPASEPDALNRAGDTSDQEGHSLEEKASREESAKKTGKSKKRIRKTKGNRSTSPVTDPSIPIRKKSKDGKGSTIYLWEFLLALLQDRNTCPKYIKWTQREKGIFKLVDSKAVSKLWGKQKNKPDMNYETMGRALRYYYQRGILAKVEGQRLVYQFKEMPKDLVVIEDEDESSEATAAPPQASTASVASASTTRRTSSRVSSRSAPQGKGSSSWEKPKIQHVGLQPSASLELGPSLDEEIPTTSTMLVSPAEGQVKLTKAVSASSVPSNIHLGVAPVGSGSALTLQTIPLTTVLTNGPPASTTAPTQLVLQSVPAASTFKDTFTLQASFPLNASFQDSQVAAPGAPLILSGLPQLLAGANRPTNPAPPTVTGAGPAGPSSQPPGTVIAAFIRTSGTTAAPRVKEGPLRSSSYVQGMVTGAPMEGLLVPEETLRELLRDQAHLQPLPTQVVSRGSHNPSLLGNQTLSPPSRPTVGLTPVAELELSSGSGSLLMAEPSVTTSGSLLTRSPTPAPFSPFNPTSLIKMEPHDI
# Summary of the method: as §1
# ELK4 = biological target: T9, ELK4 (Homo sapiens, UniProt P28324-2 1-405); conditions: protein: recombinant; tags: N-terminal GST; dsDNA, one strand shown
# T9 sequence: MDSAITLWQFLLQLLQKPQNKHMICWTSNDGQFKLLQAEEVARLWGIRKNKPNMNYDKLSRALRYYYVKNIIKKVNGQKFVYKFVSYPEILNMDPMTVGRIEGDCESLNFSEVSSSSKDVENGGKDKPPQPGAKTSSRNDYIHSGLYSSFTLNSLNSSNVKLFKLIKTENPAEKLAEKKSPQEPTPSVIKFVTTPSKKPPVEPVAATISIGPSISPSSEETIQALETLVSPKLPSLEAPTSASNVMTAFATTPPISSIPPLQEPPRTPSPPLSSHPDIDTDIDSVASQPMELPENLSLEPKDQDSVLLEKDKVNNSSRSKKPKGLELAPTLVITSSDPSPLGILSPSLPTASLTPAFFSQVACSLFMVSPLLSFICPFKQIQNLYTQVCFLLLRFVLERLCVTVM
# Summary of the method: as §1
# ETV2 = biological target: T10, ETV2 (Homo sapiens, UniProt O00321 1-342); conditions: protein: recombinant; tags: N-terminal GST; dsDNA, one strand shown
# T10 sequence: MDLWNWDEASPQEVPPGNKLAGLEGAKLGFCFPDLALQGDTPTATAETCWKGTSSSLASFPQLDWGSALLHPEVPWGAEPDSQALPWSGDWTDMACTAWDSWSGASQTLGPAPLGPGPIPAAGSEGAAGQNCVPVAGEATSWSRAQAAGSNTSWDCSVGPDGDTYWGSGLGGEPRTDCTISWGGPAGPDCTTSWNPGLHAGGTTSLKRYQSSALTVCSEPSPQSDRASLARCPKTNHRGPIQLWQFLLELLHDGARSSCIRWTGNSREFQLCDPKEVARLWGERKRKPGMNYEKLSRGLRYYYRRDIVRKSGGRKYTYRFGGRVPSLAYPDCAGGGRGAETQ
# Summary of the method: as §1
# ELF3 = biological target: T11, ELF3 (Homo sapiens, UniProt P78545 1-371); conditions: protein: recombinant; tags: N-terminal GST; dsDNA, one strand shown
# T11 sequence: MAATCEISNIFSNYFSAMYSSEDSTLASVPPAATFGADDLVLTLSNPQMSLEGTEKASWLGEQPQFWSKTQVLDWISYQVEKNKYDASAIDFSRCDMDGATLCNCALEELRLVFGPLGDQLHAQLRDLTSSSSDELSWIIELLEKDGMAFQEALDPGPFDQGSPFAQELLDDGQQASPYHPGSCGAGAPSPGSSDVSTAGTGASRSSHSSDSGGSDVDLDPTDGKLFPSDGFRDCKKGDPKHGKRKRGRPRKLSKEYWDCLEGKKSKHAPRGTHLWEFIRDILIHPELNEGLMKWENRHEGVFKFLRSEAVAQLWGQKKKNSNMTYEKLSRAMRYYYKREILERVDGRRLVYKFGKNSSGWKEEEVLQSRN
# Summary of the method: as §1
# CRX = CRX (Homo sapiens, UniProt O43186 1-299); conditions: protein: recombinant; tags: N-terminal GST; dsDNA, one strand shown
# Sequence of CRX (O43186 whole entry): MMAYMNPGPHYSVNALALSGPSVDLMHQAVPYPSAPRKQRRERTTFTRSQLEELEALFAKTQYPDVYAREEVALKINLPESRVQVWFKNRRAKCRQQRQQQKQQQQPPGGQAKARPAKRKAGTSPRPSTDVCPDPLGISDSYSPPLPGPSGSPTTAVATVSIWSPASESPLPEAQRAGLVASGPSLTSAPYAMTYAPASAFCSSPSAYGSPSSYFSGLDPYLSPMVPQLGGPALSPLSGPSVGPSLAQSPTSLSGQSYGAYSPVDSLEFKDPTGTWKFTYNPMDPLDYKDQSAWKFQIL
# Summary of the method: as §1
# ETV1 = ETV1 (Homo sapiens, UniProt P50549 1-477); conditions: protein: recombinant; tags: N-terminal GST; dsDNA, one strand shown
# Sequence of ETV1 (P50549 whole entry): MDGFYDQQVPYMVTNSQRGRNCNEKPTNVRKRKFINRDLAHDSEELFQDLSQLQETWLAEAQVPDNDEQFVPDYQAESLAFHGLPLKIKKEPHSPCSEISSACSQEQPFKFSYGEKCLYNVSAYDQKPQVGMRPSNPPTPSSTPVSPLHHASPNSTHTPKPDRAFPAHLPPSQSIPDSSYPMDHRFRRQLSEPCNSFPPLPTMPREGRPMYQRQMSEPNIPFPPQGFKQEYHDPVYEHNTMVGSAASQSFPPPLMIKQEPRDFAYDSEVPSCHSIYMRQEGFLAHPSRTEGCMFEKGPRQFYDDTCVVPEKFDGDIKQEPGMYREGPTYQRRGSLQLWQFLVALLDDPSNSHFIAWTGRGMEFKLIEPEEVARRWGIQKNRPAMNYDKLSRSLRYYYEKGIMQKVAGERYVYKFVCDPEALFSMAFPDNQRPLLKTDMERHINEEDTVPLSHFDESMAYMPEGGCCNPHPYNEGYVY
# Summary of the method: as §1
sequence,measurement,setting,value
GATGCT,binding signal,FLI1,"1.18 fold enrichment (6-mer frequency, TF over GST control)"
same,binding signal,ELK1,"1.11 fold enrichment (6-mer frequency, TF over GST control)"
same,binding signal,GABPA,"1.14 fold enrichment (6-mer frequency, TF over GST control)"
same,binding signal,ERG,"1.12 fold enrichment (6-mer frequency, TF over GST control)"
same,binding signal,ELF1,"1.12 fold enrichment (6-mer frequency, TF over GST control)"
same,binding signal,EHF,"1.25 fold enrichment (6-mer frequency, TF over GST control)"
same,binding signal,SPI1,"1.23 fold enrichment (6-mer frequency, TF over GST control)"
same,binding signal,SPIB,"1.22 fold enrichment (6-mer frequency, TF over GST control)"
same,binding signal,ELK3,"1.2 fold enrichment (6-mer frequency, TF over GST control)"
same,binding signal,FEV,"1.23 fold enrichment (6-mer frequency, TF over GST control)"
same,binding signal,ETV5,"1.29 fold enrichment (6-mer frequency, TF over GST control)"
same,binding signal,HSF1,"1.13 fold enrichment (6-mer frequency, TF over GST control)"
same,binding signal,SPIC,"1.35 fold enrichment (6-mer frequency, TF over GST control)"
same,binding signal,ELF4,"1.26 fold enrichment (6-mer frequency, TF over GST control)"
same,binding signal,ELK4,"1.28 fold enrichment (6-mer frequency, TF over GST control)"
same,binding signal,ETV2,"1.18 fold enrichment (6-mer frequency, TF over GST control)"
same,binding signal,ELF3,"1.3 fold enrichment (6-mer frequency, TF over GST control)"
same,binding signal,CRX,"1.06 fold enrichment (6-mer frequency, TF over GST control)"
same,binding signal,ETV1,"1.27 fold enrichment (6-mer frequency, TF over GST control)"
